Reference: the supplement of paper PMC7366291
Structures can show the parent of a compound that is named as a salt. ± gives the standard deviation or the standard deviation of the averaged measurements.

What was measured:
Conditions in all cases: 25 µM; exposure: 24-48 hpf
[1] = test system: Danio rerio Tg(wt1b:EGFP) embryo, pronephros; experiment: glomerular separation, fold change vs DMSO control; higher = glomeruli further apart (abnormal)
How it was run: (§1)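 Features are reported as fold changes against the mean of same-day DMSO-treated embryos. Before that, values more than 2 SD away from the feature mean were excluded. The embryos, dechorionated Tg(wt1b:EGFP) zebrafish, had been exposed from 24 to 48 hpf at 28.5°C to 25 μM compound in 0.5% DMSO in HEPES-buffered E3 with 0.003% PTU, and distances and angles came from 16 manually set points on maximum projections of dorsal pronephros images in Fiji.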

[2] = test system: Danio rerio Tg(wt1b:EGFP) embryo, pronephros; experiment: glomerular width (mean of left and right), fold change vs DMSO control; higher = wider glomerulus
How it was run: as §1

[3] = test system: Danio rerio Tg(wt1b:EGFP) embryo, pronephros; experiment: fraction of imaged embryos annotated as normal kidney; higher = less nephrotoxic; extreme values may be limits of the assay
How it was run: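 Tricaine-anaesthetised Tg(wt1b:EGFP) zebrafish larvae were oriented dorsally in agarose-filled 96-well plates, and their pronephroi were recorded by widefield fluorescence at 470 nm in 10 z-slices. Before this, the dechorionated embryos had been exposed in 12-well plates to 25 μM compound in 0.5% DMSO and 5 mM HEPES-buffered E3 with 0.003% PTU, from 24 to 48 hpf at 28.5°C. Maximum projections were annotated manually for each embryo, and the read-out is the fraction per treatment classed as normal kidney.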

[4] = test system: Danio rerio Tg(wt1b:EGFP) embryo, pronephros; experiment: pronephric angle neck segment to proximal convoluted tubule (mean of left and right), fold change vs DMSO control; higher = larger pronephric angle
How it was run: as §1

Compound	glomerular separation [1]	glomerular width [2]	fraction of imaged embryos annotated as normal kidney [3]	pronephric angle neck segment [4]
O=c1[nH]c2ccccc2n1C1CCN(CCCC(c2ccc(F)cc2)c2ccc(F)cc2)CC1 [Pimozide]	4.46 ± 1.6	0.673 ± 0.02	0	0.976 ± 0.099
COc1ccc(CCN2CCC(Nc3nc4ccccc4n3Cc3ccc(F)cc3)CC2)cc1 [Astemizole]	2.83 ± 2.3	0.777 ± 0.12	0.333	1.01 ± 0.022
C[C@]12N[C@H](Cc3ccccc31)c1ccccc12 [Dizocilpine maleate]	0.888 ± 0.31	1.03 ± 0.077	0.917	0.978 ± 0.071
C[C@]12CC[C@@H](O)C[C@@H]1CC[C@@H]1[C@@H]2CC[C@]2(C)C(=O)CC[C@@H]12 [Androsterone]	0.907 ± 0.17	0.991 ± 0.038	0.75	0.999 ± 0.015
CCCC(C)C1(CC)C(=O)NC(=O)NC1=O (configuration not stated) [Pentobarbital]	1.63 ± 0.87	0.987 ± 0.044	0.667	1.214 ± 0.0019
COc1ccc(C(CN(C)C)C2(O)CCCCC2)cc1 (configuration not stated) [Venlafaxine]	0.684 ± 0.13	1.023 ± 0.0059	0.917	0.925 ± 0.013
CCn1cc(C(=O)O)c(=O)c2cc3c(cc21)OCO3 [Oxolinic acid]	0.66 ± 0.37	1.06 ± 0.096	0.583	0.799 ± 0.024
C[N+](C)(C)CCCCCCCCCC[N+](C)(C)C [Decamethonium bromide]	1.04 ± 0.55	1.01 ± 0.041	0.727	1.02 ± 0.021
CO[C@]12C[C@@H](COC(=O)c3cncc(Br)c3)CN(C)[C@@H]1Cc1cn(C)c3cccc2c13 [Nicergoline]	1.02 ± 0.39	1.02 ± 0.037	1	0.966 ± 0.028
CN(C)C(=O)Oc1cc(OC(=O)N(C)C)cc(C(O)CNC(C)(C)C)c1 (configuration not stated) [Bambuterol hydrochloride]	0.925 ± 0.31	0.915 ± 0.035	1	1.01 ± 0.021
C=CCN1CC[C@]23c4c5ccc(O)c4O[C@H]2C(=O)CC[C@@]3(O)[C@H]1C5 [Naloxone hydrochloride]	0.981 ± 0.33	1.01 ± 0.055	0.833	1.05 ± 0.017
CC(=O)OC1CN2CCC1CC2 (configuration not stated) [Aceclidine Hydrochloride]	0.978 ± 0.38	1.053 ± 0.01	0.917	0.99 ± 0.044
CC(C)C[C@H](CN)CC(=O)O [Pregabalin]	1.1 ± 0.25	0.9518 ± 0.0028	0.917	1.03 ± 0.03
CCC1(c2ccc(N)cc2)CCC(=O)NC1=O (configuration not stated) [Glutethimide, para-amino]	1.05 ± 0.27	1.04 ± 0.036	0.667	1.05 ± 0.021
C[C@]12COC(=O)C[C@@H]1CC[C@@H]1[C@@H]2CC[C@@]2(C)[C@H]1CC[C@]2(C)O [Oxandrolone]	0.832 ± 0.35	1.1 ± 0.05	0.917	1.01 ± 0.036
NC(=O)CN1CCCC1=O [Piracetam]	0.815 ± 0.17	1.08 ± 0.032	0.917	0.914 ± 0.051
CC(C)(C)NCC(O)c1ccccc1Cl (configuration not stated) [Tulobuterol]	1.02 ± 0.37	0.9779 ± 0.007	0.917	1.01 ± 0.039
C[N+]12CCC(CC1)C(OC(=O)C(O)(c1ccccc1)c1ccccc1)C2 (configuration not stated) [Clidinium bromide]	0.83 ± 0.32	0.982 ± 0.1	0.917	0.967 ± 0.022
